Calls of active or inactive are those of the source. The calls were made as follows: active = hit-call score of the fitted dose curve at least 0.9, where 1 is the maximum; inactive = score below 0.9.
Key:
[1] = target: Transcription factor E2F1 (Homo sapiens) (UniProt Q01094); test: ATG_E2F_CIS: Attagene CIS-FACTORIAL HepG2 Assay for human E2F Transcription Factor 1 (AID 2282935); conditions: HepG2 Attagene cis-reporter, E2F reporter RNA transcripts; actives raise or lower the signal
In short: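 Transient MRTU transfection of HepG2; 24 h compound exposure; RNA → oligo(dT) RT → PCR → FAM label → HpaI cut → CE fluorescence. Gain/loss of signal fit against DMSO.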

[2] = ATG_E_Box_CIS: Attagene CIS-FACTORIAL HepG2 Assay for human Enhancer Box (E-box) (AID 2282936); conditions: HepG2 E-box cis-reporter transcription, actives raise or lower the signal
In short: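 Transiently transfected HepG2, endogenous TF-driven reporters, 24 h dosing. Readout: RT-PCR plus capillary electrophoresis of fluorescent reporter fragments. Gain or loss of signal fitted bidirectionally against DMSO baseline.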

[3] = ATG_M_61_CIS: Attagene CIS-FACTORIAL HepG2 Assay for M61 Transcription Factor (Internal Marker) (AID 2282937); conditions: HepG2 Attagene CIS-FACTORIAL M61 internal marker reporter; actives raise or lower the signal
In short: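 Human liver HepG2, transient MRTU transfection (cis promoter elements), 24 h compound. Total RNA → oligo(dT) RT → PCR → FAM label → HpaI → CE. Internal background marker; bidirectional fitting, DMSO = baseline.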

[4] = ATG_EGR_CIS: Attagene CIS-FACTORIAL HepG2 Assay for human Early Growth Response 1 (EGR1) (AID 2282938); conditions: HepG2 Attagene CIS-FACTORIAL EGR reporter mRNA; actives raise or lower the signal
In short: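 Transient transfection of human HepG2 with multiple cis-regulated reporter units, chemical exposure 24 h, total RNA isolated. Reverse transcription, PCR, fluorescent labelling and capillary electrophoresis quantify reporter transcripts; activity fitted bidirectionally against DMSO.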

[5] = ATG_M_19_CIS: Attagene CIS-FACTORIAL HepG2 Assay for M19 Transcription Factor (Internal Marker) (AID 2282939); conditions: HepG2 Attagene CIS-FACTORIAL M19 internal marker reporter; actives raise or lower the signal
In short: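 HepG2, MRTU transient transfection, 24 h dosing. Total RNA → RT-PCR → 6-FAM primer extension → HpaI digest → CE fluorescence. Bidirectional curve fit, DMSO negative control.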

[6] = ATG_ERE_CIS: Attagene CIS-FACTORIAL HepG2 Assay for Estrogen Response Element (ERE) (AID 2282940); conditions: HepG2 ERE cis-reporter, Attagene RNA transcript; actives raise or lower the signal
In short: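 After a 24 h chemical treatment, RNA from reporter-transfected HepG2 cells is reverse-transcribed, PCR-amplified and fluorescently labelled. Fragments separated by capillary electrophoresis give reporter signal; DMSO serves as negative control.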

[7] = ATG_Ets_CIS: Attagene CIS-FACTORIAL HepG2 Assay for human Erythroblast Transformation Specific (ETS) (AID 2282941); conditions: HepG2 ETS cis-reporter transcription, actives raise or lower the signal
In short: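 RT-PCR/capillary electrophoresis fluorescence read-out of reporter mRNA; HepG2 transient multi-reporter transfection; 24 h compound exposure; gain or loss of signal fitted bidirectionally relative to DMSO.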

[8] = target: Hepatocyte nuclear factor 3-beta (Homo sapiens) (UniProt Q9Y261); test: ATG_FoxA2_CIS: Attagene CIS-FACTORIAL HepG2 Assay for human Forkhead box A2 (FOXA2) (AID 2282942); conditions: HepG2 cis-reporter transcription factor activity, 24 h; actives raise or lower the signal
Sequence of Hepatocyte nuclear factor 3-beta (Homo sapiens) (Q9Y261 whole entry, looked up): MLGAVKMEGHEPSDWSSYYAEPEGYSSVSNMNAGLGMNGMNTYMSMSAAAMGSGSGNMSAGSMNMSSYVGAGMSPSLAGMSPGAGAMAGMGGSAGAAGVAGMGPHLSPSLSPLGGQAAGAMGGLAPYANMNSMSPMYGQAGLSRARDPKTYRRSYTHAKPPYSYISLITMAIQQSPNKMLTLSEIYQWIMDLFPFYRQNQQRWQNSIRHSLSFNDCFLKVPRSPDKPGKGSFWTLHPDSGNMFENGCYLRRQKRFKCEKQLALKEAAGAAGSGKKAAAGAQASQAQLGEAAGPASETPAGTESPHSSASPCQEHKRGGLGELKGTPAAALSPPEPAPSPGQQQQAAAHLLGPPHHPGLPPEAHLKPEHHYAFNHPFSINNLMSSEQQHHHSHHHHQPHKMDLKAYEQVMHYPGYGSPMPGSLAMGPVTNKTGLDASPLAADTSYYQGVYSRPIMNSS
In short: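 Transient MRTU transfection of HepG2 liver cells; 24 h treatment; total RNA → oligo(dT) RT → PCR → FAM primer extension → HpaI cut → CE. Bidirectional fit vs DMSO.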

[9] = ATG_FoxO_CIS: Attagene CIS-FACTORIAL HepG2 Assay for human Forkhead box O (FoxO) (AID 2282943); conditions: HepG2 Attagene cis-reporter, FoxO element, mRNA; actives raise or lower the signal
In short: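 HepG2 cells transiently transfected with cis-element-driven reporter units report endogenous FoxO activity. After 24 h chemical exposure, reporter mRNA quantified by RT-PCR, fluorescent labeling, HpaI digestion and capillary electrophoresis; bidirectional fit versus DMSO.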

[10] = ATG_GATA_CIS: Attagene CIS-FACTORIAL HepG2 Assay for human GATA Binding Protein (AID 2282944); conditions: HepG2 GATA cis-element reporter, Attagene multiplex mRNA; actives raise or lower the signal
In short: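 Cells: HepG2, transiently transfected with cis-regulated reporter transcription units. Exposure: 24 h. Detection: RT-PCR plus capillary electrophoresis of FAM-labeled fragments. Analysis: bidirectional, DMSO as baseline.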

[11] = ATG_GLI_CIS: Attagene CIS-FACTORIAL HepG2 Assay for human Zinc Finger Protein GLI1 (AID 2282945); conditions: HepG2, Attagene cis-factorial reporter mRNA, GLI element; actives raise or lower the signal
In short: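 Transiently transfected HepG2 cells report endogenous transcription factor activity via cis-element-driven reporter units. After 24 h compound exposure, reporter mRNA was measured by RT-PCR with capillary electrophoresis; bidirectional fitting against DMSO baseline.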

[12] = target: Bile acid receptor (Homo sapiens) (UniProt Q96RI1); test: ATG_IR1_CIS: Attagene CIS-FACTORIAL HepG2 Assay for human Nuclear Receptor Subfamily 1 Group H Member 4 (NR1H4), IR1 submotif (AID 2282946); conditions: IR1 reporter transcription, actives raise or lower the signal
Sequence of Bile acid receptor (Homo sapiens) (Q96RI1 whole entry, looked up): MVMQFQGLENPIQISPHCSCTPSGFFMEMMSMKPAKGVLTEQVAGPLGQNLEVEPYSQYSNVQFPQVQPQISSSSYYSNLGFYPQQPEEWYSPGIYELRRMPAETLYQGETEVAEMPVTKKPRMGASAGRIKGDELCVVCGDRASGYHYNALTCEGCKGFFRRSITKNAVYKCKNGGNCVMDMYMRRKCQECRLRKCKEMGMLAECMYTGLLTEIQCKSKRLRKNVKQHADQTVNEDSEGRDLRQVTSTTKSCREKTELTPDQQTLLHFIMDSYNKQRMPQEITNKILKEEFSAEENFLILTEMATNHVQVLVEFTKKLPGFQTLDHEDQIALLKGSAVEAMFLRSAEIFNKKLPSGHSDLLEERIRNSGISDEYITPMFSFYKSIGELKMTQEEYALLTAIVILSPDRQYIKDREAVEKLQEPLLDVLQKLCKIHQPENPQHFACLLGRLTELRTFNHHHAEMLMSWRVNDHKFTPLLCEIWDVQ
In short: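 Fluorescence of capillary-separated, HpaI-digested RT-PCR reporter products gave IR1-element mRNA induction in HepG2 cells 24 h after dosing. Endogenous transcription factors drove the cis-regulated reporters; activity was fitted bidirectionally against DMSO.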

[13] = ATG_GRE_CIS: Attagene CIS-FACTORIAL HepG2 Assay for human Glucocorticoid Response Elements (GRE) (AID 2282947); conditions: HepG2 GRE cis-reporter, Attagene multiplex mRNA; actives raise or lower the signal
In short: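 Read-out: fluorescent reporter-transcript fragments separated by capillary electrophoresis after RT-PCR. Transiently transfected HepG2 cells carrying cis-element-driven reporter units were dosed for 24 h; gain or loss of signal fitted against DMSO control.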

[14] = ATG_ISRE_CIS: Attagene CIS-FACTORIAL HepG2 Assay for human Interferon Regulatory Factor 1 (IRF1) binding to an Interferon-Stimulated Response Element (ISRE) (AID 2282948); conditions: HepG2 ISRE cis-reporter (Attagene), mRNA transcription readout; actives raise or lower the signal
In short: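 Read-out: fluorescent RT-PCR products resolved by capillary electrophoresis, reporting endogenous transcription factor activity via ISRE-driven reporter mRNA in transfected HepG2 cells dosed for 24 h; gain or loss fitted relative to DMSO.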

[15] = ATG_M_32_CIS: Attagene CIS-FACTORIAL HepG2 Assay for M32 Transcription Factor (Internal Marker) (AID 2282949); conditions: HepG2 Attagene cis-factorial M32 reporter, mRNA; actives raise or lower the signal;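 also: background control marker of the multiplexed CIS panel rather than a real target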
In short: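 Using DMSO as baseline, bidirectional curve fits were applied to reporter mRNA signals. These came from transiently transfected HepG2 cells exposed for 24 h, with RNA analysed by RT-PCR, FAM primer extension, HpaI digestion and CE.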

[16] = ATG_M_06_CIS: Attagene CIS-FACTORIAL HepG2 Assay for M06 Transcription Factor (Internal Marker) (AID 2282950); conditions: HepG2 Attagene CIS-FACTORIAL M06 internal marker reporter; actives raise or lower the signal
In short: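 Measured 24 h post-dosing in transiently transfected HepG2 cells, this internal-marker endpoint reports reporter mRNA via RT-PCR with fluorescent primer extension and capillary electrophoresis. DMSO served as negative control and baseline for bidirectional fitting.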

[17] = target: Hypoxia-inducible factor 1-alpha (Homo sapiens) (UniProt Q16665); test: ATG_HIF1a_CIS: Attagene CIS-FACTORIAL HepG2 Assay for human Hypoxia Inducible Factor 1 (HIF1A) (AID 2282951); conditions: HepG2 Attagene cis-factorial HIF1a reporter transcription; actives raise or lower the signal
Sequence of Hypoxia-inducible factor 1-alpha (Homo sapiens) (Q16665 whole entry, looked up, the tested form may be a part): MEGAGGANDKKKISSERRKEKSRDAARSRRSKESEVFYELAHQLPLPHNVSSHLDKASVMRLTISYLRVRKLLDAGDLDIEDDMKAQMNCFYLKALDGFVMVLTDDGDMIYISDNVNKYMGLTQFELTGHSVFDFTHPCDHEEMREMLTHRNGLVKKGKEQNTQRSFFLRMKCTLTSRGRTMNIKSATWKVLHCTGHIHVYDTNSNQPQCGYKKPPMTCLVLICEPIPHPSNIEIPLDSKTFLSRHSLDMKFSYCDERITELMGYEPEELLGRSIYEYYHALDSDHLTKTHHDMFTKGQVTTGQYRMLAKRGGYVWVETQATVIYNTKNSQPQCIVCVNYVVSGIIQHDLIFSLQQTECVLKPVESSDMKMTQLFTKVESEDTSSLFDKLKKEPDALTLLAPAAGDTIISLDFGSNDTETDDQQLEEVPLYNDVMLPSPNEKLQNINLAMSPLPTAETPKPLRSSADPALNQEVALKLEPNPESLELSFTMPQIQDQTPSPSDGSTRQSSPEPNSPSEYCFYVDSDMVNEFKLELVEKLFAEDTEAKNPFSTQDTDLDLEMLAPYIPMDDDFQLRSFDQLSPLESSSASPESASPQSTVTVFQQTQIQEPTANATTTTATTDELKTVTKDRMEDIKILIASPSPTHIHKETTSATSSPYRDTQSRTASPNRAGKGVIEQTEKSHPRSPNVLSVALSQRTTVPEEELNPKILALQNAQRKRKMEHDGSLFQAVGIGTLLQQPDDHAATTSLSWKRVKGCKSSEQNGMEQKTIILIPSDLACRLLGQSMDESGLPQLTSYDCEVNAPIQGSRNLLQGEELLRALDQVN
In short: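 Transient MRTU transfection of human HepG2 liver cells, 24 h compound treatment, then total RNA isolation, oligo(dT) reverse transcription, PCR amplification, fluorescent labelling and capillary electrophoresis of reporter fragments. Gain or loss relative to DMSO.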

[18] = target: Hepatocyte nuclear factor 6 (Homo sapiens) (UniProt Q9UBC0); test: ATG_HNF6_CIS: Attagene CIS-FACTORIAL HepG2 Assay for human Hepatocyte Nuclear Factor 6 (HNF6) (AID 2282952); conditions: HepG2 Attagene cis-factorial HNF6 reporter transcription; actives raise or lower the signal
Sequence of Hepatocyte nuclear factor 6 (Homo sapiens) (Q9UBC0 whole entry, looked up, the tested form may be a part): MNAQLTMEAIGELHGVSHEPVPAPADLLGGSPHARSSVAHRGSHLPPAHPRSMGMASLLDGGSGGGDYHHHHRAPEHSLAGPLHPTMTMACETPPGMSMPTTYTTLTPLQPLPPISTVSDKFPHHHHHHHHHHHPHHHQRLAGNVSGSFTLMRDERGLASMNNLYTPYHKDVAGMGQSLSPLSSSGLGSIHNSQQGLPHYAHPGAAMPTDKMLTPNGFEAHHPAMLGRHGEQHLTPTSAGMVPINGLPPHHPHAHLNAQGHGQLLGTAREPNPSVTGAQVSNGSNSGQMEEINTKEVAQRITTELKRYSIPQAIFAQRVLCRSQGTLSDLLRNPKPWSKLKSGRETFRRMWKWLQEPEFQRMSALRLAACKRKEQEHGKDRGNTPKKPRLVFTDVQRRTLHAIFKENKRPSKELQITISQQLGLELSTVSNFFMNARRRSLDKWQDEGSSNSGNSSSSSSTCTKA
In short: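 Readout: fluorescent reporter-transcript fragments resolved by capillary electrophoresis after RT-PCR, reflecting endogenous factor activity in transfected HepG2. Exposure 24 h. Gain or loss of signal fitted bidirectionally against DMSO.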

[19] = ATG_MRE_CIS: Attagene CIS-FACTORIAL HepG2 Assay for human Metal Responsive Element (MRE) (AID 2282954); conditions: HepG2 MRE cis-reporter transcription, Attagene multiplex; actives raise or lower the signal
In short: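 RT-PCR/capillary electrophoresis readout of reporter mRNA, 24 h post-dosing, in HepG2 cells transfected with multiplexed cis-regulated reporter constructs. Gain or loss of signal fitted bidirectionally against DMSO baseline.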

[20] = target: Heat shock factor protein 1 (Homo sapiens) (UniProt Q00613); test: ATG_HSE_CIS: Attagene CIS-FACTORIAL HepG2 Assay for human Heat Shock Transcription Factor 1 (HSE) (AID 2282953); conditions: HepG2 HSE cis-reporter, Attagene RNA transcription; actives raise or lower the signal
Sequence of Heat shock factor protein 1 (Homo sapiens) (Q00613 whole entry, looked up): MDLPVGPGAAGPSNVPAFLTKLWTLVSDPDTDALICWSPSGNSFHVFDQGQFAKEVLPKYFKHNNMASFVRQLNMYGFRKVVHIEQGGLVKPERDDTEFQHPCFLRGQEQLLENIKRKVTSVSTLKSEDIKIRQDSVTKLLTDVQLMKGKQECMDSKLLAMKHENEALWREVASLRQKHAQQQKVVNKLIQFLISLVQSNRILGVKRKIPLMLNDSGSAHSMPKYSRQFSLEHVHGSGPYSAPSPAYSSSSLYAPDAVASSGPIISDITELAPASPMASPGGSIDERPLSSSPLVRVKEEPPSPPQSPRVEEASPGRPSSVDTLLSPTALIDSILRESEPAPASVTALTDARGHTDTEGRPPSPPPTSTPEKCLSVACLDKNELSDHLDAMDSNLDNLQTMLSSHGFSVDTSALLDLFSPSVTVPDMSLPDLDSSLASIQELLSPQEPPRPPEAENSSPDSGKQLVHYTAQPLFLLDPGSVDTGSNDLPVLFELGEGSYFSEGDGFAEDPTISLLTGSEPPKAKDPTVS
In short: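 Reporter mRNA induction in HepG2 is measured 24 h after dosing, using transiently transfected multiplexed cis-regulated reporter units. Signal comes from capillary electrophoresis of labelled RT-PCR products, with DMSO as negative control.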

Measured: outcome

Sequence of Transcription factor E2F1 (Homo sapiens) (Q01094 whole entry, looked up): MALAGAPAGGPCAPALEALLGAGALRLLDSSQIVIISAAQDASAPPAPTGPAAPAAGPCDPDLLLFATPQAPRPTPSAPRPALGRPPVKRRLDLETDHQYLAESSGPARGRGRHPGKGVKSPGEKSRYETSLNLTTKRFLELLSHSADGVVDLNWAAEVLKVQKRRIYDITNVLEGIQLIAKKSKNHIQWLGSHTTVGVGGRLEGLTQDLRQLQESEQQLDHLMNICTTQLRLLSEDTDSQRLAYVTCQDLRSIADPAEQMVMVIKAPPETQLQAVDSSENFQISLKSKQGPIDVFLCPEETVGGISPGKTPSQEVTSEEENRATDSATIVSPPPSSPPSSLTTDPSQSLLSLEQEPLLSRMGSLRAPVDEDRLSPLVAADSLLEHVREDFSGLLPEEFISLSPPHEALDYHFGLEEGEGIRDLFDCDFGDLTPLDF

CCCCCCCCCCCCC
not listed: [20]
inactive: all other assays above

Cn1cccc1
inactive: all assays above

CCN(CC)c1cccc(C)c1
not listed: [14] | [20]
inactive: all other assays above

CCCCCCCCCCCCCC(=O)OC(C)C
inactive: all assays above

CCC(C)C(=O)OCCc1ccccc1 (centres undefined)
inactive: all assays above

CCCCCCCC(=O)OCC(COC(=O)CCCCCCC)OC(=O)CCCCCCC
not listed: [17]
inactive: all other assays above

C1CCSC1
not listed: [15]
inactive: all other assays above

CC(=O)c1ccc(S(=O)(=O)NC(=O)NC2CCCCC2)cc1
not listed: [17]
inactive: all other assays above

— PubChem BioAssay (EPA / NIEHS)
